How the values were obtained:
Assay in all cases: PBM binding z-score (relative to random genomic background probes); higher = stronger binding; sequences stand for … in GC…GCGATTGACAGCGTAGAATGAAGG
[1] = test system: PPARg:RXRa DBDmut IVT, anti-RXR (DBD mutation: RXRa K156A/R161A, NR concentration 270 nM, RXRa partner concentration 90 nM)
Procedure, shortened: (§1)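 On custom Agilent 4×180K arrays, double-stranded probes with 34-nt variable regions carried direct-repeat seeds, single-nucleotide variants, half-site ablations or random human genomic background. Ligand-free nuclear receptor dimers were applied for 1 h, and binding was read with antibodies against each partner (one per run). Binding z-scores come from regression-normalized fluorescence, with the random background probes as reference.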

[2] = test system: PPARg:RXRa IVT, anti-PPARg (NR concentration 270 nM, RXRa partner concentration 90 nM)
Procedure, shortened: as §1

[3] = test system: PPARg DBDmut:RXRa IVT, anti-PPARg (DBD mutation: PPARg1 K132A/R137A, NR concentration 270 nM, RXRa partner concentration 90 nM)
Procedure, shortened: as §1

[4] = test system: PPARg DBDmut IVT, anti-PPARg (DBD mutation: PPARg1 K132A/R137A, NR concentration 270 nM)
Procedure, shortened: as §1

[5] = test system: PPARg homodimer (NR concentration 180 nM)
Procedure, shortened: as §1

[6] = test system: PXR:RXRa (NR concentration 270 nM, RXRa partner concentration 90 nM)
Procedure, shortened: as §1

[7] = test system: PXR homodimer (NR concentration 270 nM)
Procedure, shortened: as §1

[8] = test system: RARa:RXR (NR concentration 270 nM, RXRa partner concentration 90 nM)
Procedure, shortened: as §1

[9] = test system: RARa homodimer (NR concentration 270 nM)
Procedure, shortened: as §1

[10] = test system: RARb:RXRa (NR concentration 270 nM, RXRa partner concentration 90 nM)
Procedure, shortened: as §1

[11] = test system: RARb homodimer (NR concentration 270 nM)
Procedure, shortened: as §1

[12] = test system: RARg:RXRa (NR concentration 270 nM, RXRa partner concentration 90 nM)
Procedure, shortened: as §1

[13] = test system: RARg homodimer (NR concentration 270 nM)
Procedure, shortened: as §1

[14] = test system: RXRa DBDmut IVT, anti-RXR (DBD mutation: RXRa K156A/R161A, NR concentration 90 nM)
Procedure, shortened: as §1

[15] = test system: RXRa homodimer (NR concentration 180 nM)
Procedure, shortened: as §1

[16] = test system: THRa:RXRa (NR concentration 90 nM, RXRa partner concentration 90 nM)
Procedure, shortened: as §1

[17] = test system: THRa homodimer (NR concentration 90 nM)
Procedure, shortened: as §1

[18] = test system: VDR homodimer (NR concentration 270 nM)
Procedure, shortened: as §1

Row | Sequence | PBM binding z-score [1] | PBM binding z-score [2] | PBM binding z-score [3] | PBM binding z-score [4] | PBM binding z-score [5] | PBM binding z-score [6] | PBM binding z-score [7] | PBM binding z-score [8] | PBM binding z-score [9] | PBM binding z-score [10] | PBM binding z-score [11] | PBM binding z-score [12] | PBM binding z-score [13] | PBM binding z-score [14] | PBM binding z-score [15] | PBM binding z-score [16] | PBM binding z-score [17] | PBM binding z-score [18]
1 | TCGAGTAGGTTAGTCGGGGCAGTCAGCCAACATA | 2.19 | 1.95 | -0.923 | -0.0532 | -0.451 | -0.323 | -0.507 | 0.0728 | -0.469 | 0.59 | 0.699 | -0.199 | 0.0307 | 0.125 | -0.226 | 0.854 | -0.302 | -0.321
2 | TCATATAGGTAAATGCTAGGTCAAAGTCCGATCT | 4.1 | 3.27 | 0.472 | 1.99 | 1.7 | 1.98 | 1.11 | 2.7 | 1.22 | 1.88 | 2.75 | 2.52 | 1.58 | 1.72 | 2 | 2.96 | 1.76 | 1.35
3 | CCGACTGGGGCAGAAATGTTACCATACCATCCGG | 1.57 | 0.993 | -0.699 | -1.22 | -0.25 | -0.347 | -0.252 | -0.499 | -0.698 | 0.0353 | -0.118 | 0.0842 | 0.109 | -0.424 | 0.066 | -0.666 | -0.0908 | -0.0383
4 | GCTGCTAGGTCAAATGATGGTCAGCTAAAGCTCG | 5.24 | 4.16 | -0.0492 | -0.751 | 1.73 | 1.82 | -0.505 | 3.18 | -0.123 | 4.13 | 3.24 | 5.08 | 5.22 | 1.89 | 3.09 | 2.78 | 0.255 | -0.00739
5 | AGTCAAAGTTCATCTAGGTAACGTAAGATATGCT | 1.19 | 3.69 | 1.19 | 1.17 | 3.13 | 5 | 7.49 | 3.72 | 2 | 5.01 | 4.07 | 5.59 | 6.2 | 4.76 | 4.97 | 3.05 | 0.224 | 4.94
6 | CCGACTGGGGCAAAAGTTACCATACTCAGTACGA | 4.08 | 3.59 | -0.127 | -0.288 | 0.506 | -0.414 | -0.137 | -0.0334 | -0.135 | 0.202 | 0.168 | 0.333 | 0.253 | 0.584 | 0.278 | -0.144 | -0.251 | -0.248
7 | CGAACTAGTTCATCCAGGACAGTGAATACATTGA | 1.33 | 0.831 | 0.796 | 0.456 | 0.323 | 1.64 | 2.98 | 1.06 | 0.65 | 1.53 | 0.846 | 1.12 | 1.39 | 3.28 | 0.593 | 2.23 | 1.07 | 3.24
8 | AGTAGTTGGTCAGCTGAGGTCACACACAATTCGG | 1.18 | 2.65 | 0.554 | 0.308 | 3.34 | 5.41 | 2.54 | 4.6 | 1.53 | 3.63 | 4.45 | 4.21 | 4.62 | 1.36 | 4.2 | 4.88 | 5 | 3.98
9 | CCTTACGGGTCACTGACAGGTTATACCATTTGGA | 3.69 | 3.72 | 0.775 | 0.106 | 2.46 | 3.75 | 0.348 | 4.53 | 1.11 | 4.14 | 3.56 | 5.73 | 4.84 | 1.64 | 5.54 | 2.85 | 0.447 | 1.41
10 | TGAATGTGGTTATAAGATCAGGGAACGTTGCAAA | -0.328 | 0.343 | 0.967 | 1.11 | 0.749 | 0.00497 | 0.777 | -0.382 | 1.15 | 0.0382 | 0.38 | 0.101 | 0.404 | -0.35 | 0.0364 | 0.133 | 0.0859 | 0.37
11 | TCTAGTTGGTCAAAGTTCACACACTCGAAATGCG | 2.57 | 4.89 | 1.12 | 1.12 | 3.54 | 5.09 | 4.01 | 5.1 | 2.77 | 3.83 | 4.37 | 4.88 | 4.04 | 2.68 | 4.73 | 2.62 | 1.04 | 4.58
12 | TCATATAGGTAAATGCTAGGTGAAAGCCCGATCT | 3.61 | 2.73 | 0.828 | 0.941 | 0.598 | 0.505 | -0.0207 | 1.05 | 0.798 | 0.444 | 0.272 | 0.503 | 0.325 | 1.5 | 0.914 | 1.29 | 0.116 | -0.161
13 | ATCGAAAGGTCGTGATGTGAGTATACAGAAAGGC | -0.177 | 1.63 | 1.58 | 1.08 | 1.07 | 2.71 | 0.368 | 3.38 | 0.598 | 3.68 | 2.33 | 3.91 | 3.35 | 1.1 | 4.56 | 2.34 | 0.0191 | 0.997
14 | AGCACGAGGGCACGCTGAGTTGATAGCAGAGTAG | 2.09 | 2.17 | 0.0423 | -0.669 | 0.0355 | 1.32 | 0.313 | 0.919 | -0.335 | 2.59 | 1.33 | 1.97 | 2.42 | 1.87 | 1.52 | 2.05 | 0.103 | 0.992
